What all share (experiment): NCI-60 one-dose screen, 48 h (100 = growth as untreated, 0 = no growth, -100 = all killed)
Holding throughout (conditions): 10 µM unless noted

The test system of experiment [1] is T-47D breast.
Experiment [2] deals with BT-549 breast.
Experiment [3] concerns MDA-MB-435 melanoma.
Experiment [4] deals with SW-620 colon.
The subject of experiment [5] is MCF7 breast.
In experiment [6] the test system is HCT-116 colon.
In experiment [7] the test system is HCC-2998 colon.

Compounds without any hit were thinned out: in the full panel of roughly 83,000, 20% have a hit.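 Negative percent growth values reflect cell death: -40 means 40% of the cells present at the start died, and -100 means all died.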 Unmarked numbers belong to inactive results. Calls of active or inactive are those of the source. The calls were made as follows: active = growth percent below 10; inactive = the rest.

For the compound `COc1ccc(C(=O)c2cc3c(N)c(C(=O)Nc4cccc(Cl)c4C)sc3nc2C)cc1`, the growth is 40.9% in experiment [1]; 36.9% in experiment [2]; -6.97% (active) in experiment [3]; 23.2% in experiment [4]; 19.4% in experiment [5]; 7.35% (active) in experiment [6]. Moreover, in experiment [7], the growth was 17.1%.

Take `Cc1ccc(C2C3CC4CCCCC4N3[C@@]3(C(=O)Nc4cc(Cl)ccc43)C2C(=O)c2nc3ccccc3[nH]2)cc1` (stereo not given in full): the growth was 27.4% in experiment [1]; 52.8% in experiment [2]; 26.5% in experiment [3]; 29.8% in experiment [4]; 13.8% in experiment [5]; 19.5% in experiment [6]. For the same compound, the growth in experiment [7] is 38.4%.

Turning to `COc1cc(C(=O)/C=C/c2c(C)n([O-])c3ccc(Cl)cc3[n+]2=O)cc(OC)c1OC`, the growth in experiment [1] is 29.8%; in experiment [2], 64.7%; in experiment [3] it was 49.4%; in experiment [4], 24.2%; in experiment [5] it was 30.4%; in experiment [6], 15.4%. In addition, in experiment [7], the growth is 100%.

With `COc1ccc(-c2nc(N/N=C/c3cccc(O)c3)nc(N3CCOCC3)c2C#N)cc1`, the growth in experiment [1] was 72%; in experiment [2] it was 84.6%; in experiment [3], 97.7%; in experiment [4], 58.9%; in experiment [5], 61.7%; in experiment [6], 59.1%. In addition, the growth in experiment [7] is 108%.

In the case of `COc1ccc2c(Nc3ccc(NS(C)(=O)=O)cc3)c3ccccc3nc2c1`, the growth is 2.85% (active) in experiment [1]; 49.9% in experiment [2]; -11.1% (active) in experiment [3]; -31% (active) in experiment [4]; 11.1% in experiment [5]; 2.19% (active) in experiment [6]. Besides, the growth in experiment [7] is -60.9% (active).

In the case of `CCOC(=O)N1CCN(CCCCl)CC1`, the growth in experiment [1] was 103%; in experiment [2], 99.5%; in experiment [3], 103%; in experiment [4], 107%; in experiment [5] it was 97.7%; in experiment [6] it was 93.8%. Moreover, the growth in experiment [7] was 101%.

In the case of `CC(=O)N1c2ccccc2NC2=C(C(=O)N(C)C2(C)C)C1C` (stereo not given), the growth in experiment [1] is 28.7%; in experiment [2] it was 69.5%; in experiment [3], -67.8% (active); in experiment [4], 24.2%; in experiment [5] it was 16.4%; in experiment [6], 24.9%. The growth in experiment [7] is 60.8%.

Take `COc1ccc(/C=N/C2=C(C#N)C(c3ccccc3[N+](=O)[O-])c3ccc4ccccc4c3O2)cc1` (stereo not given): the growth in experiment [1] is 79.4%; in experiment [2], 92.8%; in experiment [3], 98.5%; in experiment [4], 97.8%; in experiment [5], 56.4%; in experiment [6], 83.3%. The growth in experiment [7] was 106%.

On to `C#CCNC(=O)[C@H](Cc1ccccc1)NC(=O)[C@]12CC[C@@H](C(=C)C)[C@@H]1[C@H]1CC[C@@H]3[C@@]4(C)Cc5c([nH]c6ccccc56)C(C)(C)[C@@H]4CC[C@@]3(C)[C@]1(C)CC2`, for which the growth in experiment [1] was 75.3%; in experiment [2] it was 105%; in experiment [3] it was 105%; in experiment [4], 111%; in experiment [5] it was 85.3%; in experiment [6], 85.9%. Further, the growth in experiment [7] was 109%.

In the case of `COc1ccc(C2=NN(C(C)=O)C(c3cn(Cc4ccc(Cl)cc4)c4ccccc34)C2)cc1` (stereo not given), the growth in experiment [1] is 51.8%; in experiment [2], 97.1%; in experiment [3] it was 96.5%; in experiment [4], 98.2%; in experiment [5], 84.5%; in experiment [6] it was 86.3%. Also, the growth in experiment [7] is 95.5%.

For `O=S(=O)(c1ccccc1)N1CCCc2ccccc21`, the growth in experiment [1] is 96.5%; in experiment [2] it was 110%; in experiment [3], 110%; in experiment [4] it was 104%; in experiment [5], 96.8%; in experiment [6], 105%. Besides, the growth in experiment [7] is 103%.

With `COc1ccc(/C(C)=N/NC(=O)CSc2nc3ccccc3c(=O)n2Cc2ccc(S(N)(=O)=O)cc2)c(OC)c1`, the growth in experiment [1] is 95.6%; in experiment [2], 104%; in experiment [3], 102%; in experiment [4], 102%; in experiment [5] it was 90.7%; in experiment [6], 102%. For the same compound, the growth in experiment [7] is 115%.

For the compound `CC(=O)O[C@H]1CC[C@@]2(C)[C@@H](CC[C@@H]3[C@@H]2CC[C@@]2(C)[C@H]3CC[C@]2(O)C(C)=O)C1`, the growth is 103% in experiment [1]; 92.5% in experiment [2]; 104% in experiment [3]; 104% in experiment [4]; 105% in experiment [5]; 99.1% in experiment [6]. Besides, the growth in experiment [7] was 96.5%.

For the compound `O=C(CN1CCOCC1)Nc1ccc2ncnc(Nc3ccc(Oc4cccc(F)c4)c(Cl)c3)c2c1`, the growth in experiment [1] was 23.9%; in experiment [2], 86.2%; in experiment [3], 85.4%; in experiment [4] it was 100%; in experiment [5], 71.1%; in experiment [6], 73.5%. Further, the growth in experiment [7] is 101%.

`C=C1C(=O)O[C@H]2[C@H]1CC/C(COC(=O)CCCc1c[nH]c3ccccc13)=C\CC[C@@]1(C)O[C@@H]21`: the growth in experiment [1] was 57.3%; in experiment [2], 41.1%; in experiment [3], 60.3%; in experiment [4] it was 24.9%; in experiment [5], 11%; in experiment [6], -77.5% (active). In addition, in experiment [7], the growth was 102%.
